This is a sample that favours compounds with a hit; in the whole collection about 4% have one here.
Rv3671c protease – inhibitors of M. tuberculosis serine protease Rv3671c | inhibition, % at 5.96 µM | AID 2606 | hit rate 0.048% among 320,000; in the data active = inhibition above about 38%;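 note: extracellular domain of Rv3671c used as enzyme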
RecA intein inh – blocks M. tuberculosis RecA intein splicing; cell-free RecA intein splicing, fluorescence; P9WHJ3; inhibition, % (test concentration not listed); hit rate 0.75% among 290,000; in the data active = inhibition above about 30%; inconclusive = no clear call, values can overlap the other calls
FBA Mtb inh – inhibits M. tuberculosis FBA enzyme; P9WQA3; inhibition, % at 1 µM; AID 588726; purified M. tuberculosis FBA, fluorescence read-out; hit rate 2.3% among 360,000; in the data active = inhibition above about 27%
UGM FP inh – Mtb UDP-galactopyranose mutase inhibition; inhibition, % at 10 µM; hit rate 0.06% among 320,000; P9WIQ1; AID 504406; purified UGM, fluorescence polarization probe displacement; in the data active = inhibition above about 10%, passing the limit was not always enough; inconclusive = no clear call, values can overlap the other calls
Target sequence (P9WIQ1 whole entry, looked up): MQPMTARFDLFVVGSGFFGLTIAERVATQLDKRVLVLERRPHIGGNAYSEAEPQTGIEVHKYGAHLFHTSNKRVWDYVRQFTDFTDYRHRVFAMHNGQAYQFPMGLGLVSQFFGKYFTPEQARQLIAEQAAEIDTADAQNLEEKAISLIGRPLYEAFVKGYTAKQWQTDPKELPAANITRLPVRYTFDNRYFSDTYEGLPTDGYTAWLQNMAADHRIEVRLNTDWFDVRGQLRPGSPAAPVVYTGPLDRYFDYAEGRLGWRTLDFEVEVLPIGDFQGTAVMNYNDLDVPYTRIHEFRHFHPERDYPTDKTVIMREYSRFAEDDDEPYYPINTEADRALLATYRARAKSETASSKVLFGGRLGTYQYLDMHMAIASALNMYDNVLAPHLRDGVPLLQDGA
Mtb betalactam – beta-lactam sensitization of Mtb H37Rv | M. tuberculosis H37Rv growth with meropenem, percent inhibition | hit rate 0.27% among 330,000 | inhibition, % at 25 µM; call rule not given here;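 note: growth measured after seven days incubation then overnight dye step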
GDH-TPI counter – inhibits GDH-TPI coupling enzymes, artifact for Mtb FBA screen | GDH-TPI coupled enzyme counterscreen, NADH absorbance | inhibition, % at 4.8 µM | hit rate 1.2% among 360,000 | AID 588335; in the data active = inhibition above about 30%
A number is an active result; 0 = inactive; ? = inconclusive; - = not tested or not shown; + = active, no number.

SMILES	Rv3671c protease	RecA intein inh	FBA Mtb inh	UGM FP inh	Mtb betalactam	GDH-TPI counter
Cc1n[nH]c(=O)nc1N/N=C/c1ccc(O)c([N+](=O)[O-])c1	0	0	0	0	0	43
Cc1cccc(C(=O)Nc2ccc(C(=O)N/N=C/c3ccc(C)o3)cc2)c1	0	-	0	0	0	40.8
CN1c2ccccc2N(C)C1(C)c1cccc2ccccc12	0	0	0	0	0	0
COc1ccc(C(CNC(=O)CCNS(=O)(=O)c2ccccc2C(F)(F)F)N2CCOCC2)cc1 (stereo not drawn)	-	-	0	-	-	0
COc1ccc(C2SCC(=O)N2c2c(C)n(C)n(-c3ccccc3)c2=O)c(OC)c1 (stereo not drawn)	0	0	0	0	0	0
Cc1cc(Br)cn2c(Cc3ccsc3)c(-c3ccco3)nc12	-	-	0	-	-	-
COc1ccc2c(c1)c(=O)oc1cc(OC(C(=O)O)c3ccccc3)ccc12 (stereo not drawn)	0	0	+	0	0	0
CCN(CC)C(=O)c1sc2nc(-c3ccccn3)[nH]c(=O)c2c1C	0	0	0	0	0	0
O=C(CN1C(=O)S/C(=C\c2ccccc2)C1=O)NNC(=O)c1ccccc1O	0	0	0	0	0	31
O=C1C=C(/C=C/c2ccccc2)C[C@@H](c2ccc(F)cc2)C1	0	-	0	0	0	0
CNc1cncc(-c2cccc(C(=O)N(C)C)c2)n1	-	-	+	-	-	0
CCCCNC(=O)c1nc(-c2ccncc2)oc1-c1ccccc1	-	-	+	-	-	-
O=C(Cn1cnc2ccccc2c1=O)Nc1nnc(SCc2ccc(Cl)cc2)s1	0	0	0	0	0	0
CC(C)N(CCn1cnc2c([nH]c3ccccc32)c1=O)C(C)C	0	0	0	0	0	0
Cc1ccc(NC(=O)Nc2c(C)[nH]c(=O)[nH]c2=O)cc1Cl	0	0	0	0	0	0
Cc1cc(C(=O)N/N=C/c2ccc([N+](=O)[O-])cc2)c2ccccc2n1	0	0	0	0	0	51.0
Cn1ncc(Br)c1NC(=O)Nc1ccccc1	0	0	0	0	0	0
C#CCN1C(=O)C(O)(CC(=O)/C=C/C=C/c2ccccc2)c2ccccc21 (stereo not drawn)	0	0	0	0	0	0
O=C(NCc1ccccc1Br)c1cccc2c1C(=O)c1ccc(-c3ccc(OC(F)(F)F)cc3)cc1S2(=O)=O	0	-	0	0	0	0
CC(C)(C)NC(=O)C[C@H]1C[C@H](C(=O)N2CCCCC2)[C@@]2(C)c3[nH]c4cc(-c5ccco5)ccc4c3CCN2C1=O	-	-	0	-	-	0
NS(=O)(=O)c1ccc(Cc2ncc(C(F)(F)F)cc2Cl)s1	0	0	0	0	0	0
CCOC(=O)c1nnc(-c2ccccc2)nc1NCc1ccc(Cl)cc1	0	0	0	0	0	0
COc1ccc(-c2nc(C#N)c(N3CCCCCC3)o2)cc1OC	0	0	+	0	0	31
COc1ccc(/C=C/C(=O)NC(=S)Nc2ccc(C(=O)O)cc2)cc1	0	0	0	0	0	50.0
CC(=O)c1ccc(Nc2nc(C(N)C3CCCCC3)cs2)cc1 (stereo not drawn)	-	-	0	-	-	33.6
SMILES	Rv3671c protease	RecA intein inh	FBA Mtb inh	UGM FP inh	Mtb betalactam	GDH-TPI counter
C/C(=N\NC(=S)Nc1c(C)cccc1C)c1cc2ccccc2o1	0	0	0	0	0	0
O=C(O)c1cc2c(s1)-c1ccccc1OC2	0	0	+	-	0	0
O=C(N/N=C/c1cccc(F)c1)c1c(O)c2ccccc2[nH]c1=O	0	0	0	0	0	0
COc1ccc2[nH]cc(CCNC(=O)/C=C/[C@H]3O[C@@H](n4cnc5c(NC(=O)c6ccccc6)ncnc54)[C@H](O)[C@@H]3O)c2c1	-	-	0	-	-	-
COc1ccccc1/C=N/Nc1cc(N(C)C)nc(N(C)C)n1	0	44.3	0	0	0	0
Cc1cc(=O)oc2cc(OCc3ccc(C(=O)N4CCN(c5ccc([N+](=O)[O-])cc5)CC4)cc3)ccc12	-	0	0	-	-	0
COc1ccc(-n2c(C)ccc2-c2ccccc2)cn1	0	0	0	57.6	0	0
COc1cc(C=Cc2nnc3c4ccccc4cnn23)cc(OC)c1OC	-	-	0	-	-	54.7
O=c1c2ccccc2oc2cc(NCCCn3ccnc3)ccc12	0	0	+	0	0	0
Nc1ccccc1/C=C/c1ccccc1N	-	-	146	-	-	0
CC(Oc1ccc2c3c(c(=O)oc2c1)CCC3)C(=O)NCC1CCC(C(=O)O)CC1 (stereo not drawn)	0	0	0	0	0	0
Cc1ccc(/C=N/NC(=O)c2ccc3nc[nH]c3c2)o1	0	0	0	0	0	62.8
O=C1C2C3C=CC(C4CC34)C2C(=O)N1/N=C/c1ccc(-c2ccc(Cl)cc2[N+](=O)[O-])o1 (stereo not drawn)	0	0	0	0	0	37
NC(=O)c1nsc(C(=O)N(c2ccccc2)C(C(=O)NCC2CCCO2)c2ccc(F)cc2)c1N (stereo not drawn)	0	0	0	0	0	0
O=C1C2C3C=CC(C4CC34)C2C(=O)N1/N=C/c1ccc(-c2ccc(F)cc2[N+](=O)[O-])o1 (stereo not drawn)	0	0	0	0	0	32
COCOc1cc(O)c2c(=O)c(OCOC)c(-c3ccc(OCOC)c(OCOC)c3)oc2c1	0	0	0	0	0	0
CC(=O)NNC(=O)c1cc2c3ccccc3n(C)c2s1	0	-	0	0	0	0
N=C1C(c2nc3ccccc3s2)=C(O)CN1NC(=O)c1ccco1	0	0	0	0	0	46.8
COCCn1c(C)cc(C(=O)COC(=O)/C=C/c2ccc(OC)cc2OC)c1C	0	-	0	0	0	0
Clc1cccc(-c2ccc(/C=N/n3cnnc3)o2)c1Cl	0	0	0	0	0	34
CCn1cc(C(=O)NCc2cccc(F)c2)c(=O)c2cc(F)c(N3CCN(C(=O)c4ccco4)CC3)cc21	0	0	38.2	0	0	0
Cc1ccc2nc(-c3cccnc3)oc2c1	0	0	41	0	0	0
Cc1ccc(C(=O)/C=C/c2ccc(F)cc2)o1	0	0	0	0	0	39
CC1=NN(c2ccccc2)C(=O)/C1=C/N(C)C	0	0	0	0	0	0
COc1cc(/C=N/NC(=O)C(=O)NCc2ccco2)ccc1O	0	0	0	0	0	32.2
SMILES	Rv3671c protease	RecA intein inh	FBA Mtb inh	UGM FP inh	Mtb betalactam	GDH-TPI counter
Cc1ccccc1N(CC(=O)N/N=C/c1ccc(N(C)C)cc1)C(=O)c1ccccc1	0	0	0	0	0	40
COc1ccc(-c2nc3ccc(C)cn3c2Cc2ccc(C)cc2)cc1OC	-	-	0	-	-	-
O=C(CN1C(=O)c2ccccc2S1(=O)=O)c1ccc(O)c(O)c1	0	0	0	0	0	59
c1ccc2c(c1)Cn1nnnc1-2	0	0	135.4	0	0	0
C=CCn1c(=N)c(C(=O)NCCCOC)cc2c(=O)n3cc(C)ccc3nc21	0	0	+	0	0	0
Cc1ccc(S(=O)(=O)N2CCN(C(=O)CSCc3ccc(C(C)C)cc3)CC2)cc1	0	-	0	0	0	0
CCCNC(=O)c1cc(C2CCCCN2S(C)(=O)=O)on1 (stereo not drawn)	-	-	0	-	-	0
C[C@H](CO)N1C[C@H](C)[C@H](CN(C)S(=O)(=O)c2ccc(C#N)cc2)OCc2cnnn2CCCC1=O	-	-	0	-	-	0
CC(=O)c1ccc(N2CCN(C(=O)c3cc(-c4cccnc4)nc4ccc(Br)cc34)CC2)cc1	0	0	0	0	0	46.3
CCOC(=O)C1=C(C)NC(SCC(N)=O)=C(C#N)C1c1cccs1 (stereo not drawn)	0	0	0	0	0	0
Oc1ccc(C=NNc2ccccn2)c(O)c1	-	-	0	-	-	41
O=S(=O)(c1ccc(N2CCC(c3ccc(Cl)cc3)=N2)cc1)N(CCO)CCO	0	0	+	0	0	32

From PubChem
